Data from PubChem BioAssay.
Several values for one entry are separate records, joined by “and”; a condition that tells them apart may be missing. Identical values can stand only once. Results filed as inconclusive are left out. Activity calls are given as the source filed them. Unless noted, cut-off not given; nearly all actives show AC50 up to about 26 µM.

Experiments:
[1] = viability loss in pontine glioma line – cell-based, SU-DIPG-XVII, MIPE5.0, CellTiter-Glo, qHTS, dose response (AID 1347060); conditions: CellTiter-Glo ATP luminescence;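 further: cells exposed to compound for 48 hours before viability readout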
[2] = viability loss in pontine glioma line – cell-based, JHH-DIPG-1, MIPE4.0, CellTiter-Glo, qHTS, dose response (AID 1347062; cut-off not given, nearly all actives have AC50 up to about 27 µM;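 on AC50: cells exposed to compound for two days before readout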); conditions: JHH-DIPG-1 viability, CellTiter-Glo ATP luminescence
[3] = viability loss in pontine glioma line – cell-based, SU-DIPG-IV, MIPE4.0, CellTiter-Glo, qHTS, dose response (AID 1347063; cut-off not given, nearly all actives have AC50 up to about 30 µM;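 further: compound exposure lasted 48 hours before the viability readout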); conditions: CellTiter-Glo ATP luminescence
[4] = viability loss in pontine glioma line – cell-based, SU-DIPG-XIII, MIPE5.0, CellTiter-Glo, qHTS, dose response (AID 1347064; cut-off not given, nearly all actives have AC50 up to about 23 µM;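 further: cells exposed to compound for 48 hours before the viability read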); conditions: CellTiter-Glo ATP luminescence
[5] = viability loss in pontine glioma line – cell-based, SU-DIPG-XXV, MIPE5.0, CellTiter-Glo, qHTS, dose response (AID 1347065); conditions: CellTiter-Glo ATP luminescence;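 further: cells exposed to compound for 48 hours before ATP readout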
[6] = JHH-DIPG-1 glioma cell viability, MIPE5.0 library, CellTiter-Glo luminescence, qHTS (AID 1347067); conditions: JHH-DIPG-1 glioma viability, CellTiter-Glo ATP luminescence;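 further: cells exposed to compound for 48 hours before readout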
[7] = growth inhibition of DIPG cells – cell-based, MIPE5.0 library, qHTS (AID 1347068; cut-off not given, nearly all actives have IC50 up to about 30 µM;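 on IC50: cells exposed to compound for 48 hours before viability readout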); conditions: SU-DIPG-XXV viability
[8] = viability loss with induced miR-34 in A549 – imaging, A549 dox-inducible miR-34, nuclei and caspase counts, primary screen (AID 1347080;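 active means compounds whose cell count with miR-34 switched on is under 0.7 times the count with it off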); conditions: A549 miR-34 inducible, Hoechst nuclei count, 48 h
[9] = MELAS cybrid and Rieske KO viability enhancers – cell-based, MELAS cybrids, Rieske KO mouse fibroblasts, CellTiter-Glo, primary screen (AID 1508586;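 active means mean z-score across replicates of 1.96 or higher in either the MELAS or the Rieske mutant cell line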;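 further: z relative to plate mean and SD of compound and empty wells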); conditions: low glucose
[10] = growth inhibition of DIPG cells – cell-based, MIPE4.0 library, CellTiter-Glo luminescence, qHTS (AID 1347066; cut-off not given, nearly all actives have AC50 up to about 30 µM;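 further: cells exposed to compound for 48 hours before readout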); conditions: SU-DIPG-VI viability, CellTiter-Glo ATP luminescence
[11] = P. berghei load reduction in hepatocytes – cell-based, HepG2, luciferase luminescence, HepG2 viability, primary screen (AID 624349; in the data active means parasite load remaining mostly below about 12%, no sharp cut-off; inactive means mostly above about 10%;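 further: 100% = mean of DMSO negative control wells on the same plate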); conditions: P. berghei liver stage in HepG2, luciferase luminescence, concentration not given here; parasite load remaining: stronger effect = lower value; viability: measured here: HepG2 viability without parasites
[12] = growth inhibition, single agent or in combination, cell-based, chromothripsis tumors, cisplatin or BGB combos (AID 1671449; in the data active means inhibition above about 80%;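 further: cells exposed for 96 hours; 0% = vehicle DMSO and 100% = killing by high DMSO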); conditions: LFS_MB_P medulloblastoma cells
[13] = growth inhibition, single agent and combos, cell-based, chromothripsis tumors, cisplatin or BGB combos (AID 1671450; in the data active means inhibition above about 80%;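 further: cells exposed to compound for four days; 0% = vehicle DMSO and 100% = cell killing by high DMSO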); conditions: HDN33 neuroblastoma cells, stronger effect = higher value
[14] = growth inhibition, single agents and combos, ICB984, cell-based, cisplatin or BGB combos, synergistic combos for chromothripsis tumors (AID 1671451; call rule not given here;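 further: cells exposed for 96 hours before readout; 0% = vehicle DMSO and 100% = killing by high DMSO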); conditions: ICB984 medulloblastoma cells, drug combinations, stronger effect = higher value
[15] = growth inhibition, single agents and combos, HTB85, cell-based, BGB or cisplatin IC20 combos, synergistic combos for chromothripsis tumors (AID 1671453; in the data active means inhibition above about 80%;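 further: cells exposed for 96 hours before readout; 0% = vehicle DMSO and 100% = high DMSO killing control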); conditions: HTB85 osteosarcoma cells, drug combinations, stronger effect = higher value
[16] = growth inhibition, MDA-MB-436, cell-based, BGB or cisplatin combos, synergistic combos for chromothripsis tumors (AID 1671458; call rule not given here;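 further: cells exposed for 96 hours; 0% = vehicle DMSO and 100% = killing by high DMSO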); conditions: MDA-MB-436 breast carcinoma growth inhibition, drug combinations, stronger effect = higher value
[17] = stronger effect = lower value, cell number ratio, induced over uninduced
[18] = measured here: relative caspase fold change +Dox/-Dox
[19] = measured here: total cells with miR-34 induction, stronger effect = lower value
[20] = measured here: total cells without miR-34 induction
[21] = MELAS cybrid survival, CellTiter-Glo 48 h, stronger effect = higher value
[22] = Rieske KO mouse fibroblast survival, CellTiter-Glo 72 h

With `CNC(=O)c1nn(C)c2c1C(C)(C)Cc1cnc(Nc3ccc(N4CCN(C)CC4)cc3)nc1-2` the AC50 [1] was 5.9 µM (active), the AC50 [2] was 2.35 µM (active) and the AC50 [3] was 14.8 µM (active). The AC50 [4] was 6.61 µM (active), the AC50 [5] was 2.35 µM (active) and the AC50 [6] was 8.33 µM (active). The IC50 [7] was 9.34 µM (active), the fold change [8, 17] was 1.12 (inactive) and the fold change [8, 18] was 0.794. For the same compound, the cell count [8, 19] was 1220, the cell count [8, 20] was 1090 and the z-score [9, 21] was 4.48 (active). For the same compound, the z-score [9, 22] was -3.65.

With `CCCCC(C)(C)[C@H](O)/C=C/[C@H]1[C@H](O)CC(=O)[C@@H]1C/C=C\CCCC(=O)O` the AC50 [1] was 13.2 µM (active), the outcome [2] was “inactive” and the outcome [3] was “inactive”. The AC50 [4] was 14.8 µM (active), the AC50 [5] was 14.8 µM (active) and the AC50 [10] was 18.7 µM (active). For the same compound, the AC50 [6] was 14.8 µM (active), the outcome [7] was “inactive” and the fold change [8, 17] was 1.01 (inactive) and 0.939 (inactive). The fold change [8, 18] was 1.62 and 1.28, the cell count [8, 19] was 6230 and 5490 and the cell count [8, 20] was 6170 and 5850.

For `Cn1c2ccccc2c2c3c(c4c5ccccc5n(CCC#N)c4c21)CNC3=O`, the parasite load remaining [11] was 110% (inactive), the viability [11] was 92.8% and the AC50 [1] was 8.33 µM (active). The outcome [2] was “inactive”, the AC50 [3] was 0.148 µM (active) and the AC50 [4] was 13.2 µM (active). For the same compound, the AC50 [5] was 7.42 µM (active), the AC50 [6] was 11.8 µM (active) and the fold change [8, 17] was 0.591 (active). For the same compound, the fold change [8, 18] was 1.06, the cell count [8, 19] was 1520 and the cell count [8, 20] was 2580.

For `CCN1CCN(c2ccc(Nc3cc(N(C)C(=O)Nc4c(Cl)c(OC)cc(OC)c4Cl)ncn3)cc2)CC1`, the AC50 [1] was 0.235 µM (active), the AC50 [2] was 23.5 µM (active) and the AC50 [3] was 33.2 µM (active). The AC50 [4] was 0.332 µM (active), the AC50 [5] was 0.209 µM (active) and the AC50 [6] was 8.33 µM (active).

For `Oc1ccc(-c2ccc(-c3cc(Nc4cccc(CNC5CC5)c4)n[nH]3)cc2)c(O)c1`, the AC50 [1] was 6.61 µM (active), the AC50 [2] was 1.66 µM (active) and the AC50 [3] was 4.69 µM (active). For the same compound, the AC50 [4] was 13.2 µM (active), the AC50 [5] was 7.42 µM (active) and the AC50 [10] was 16.6 µM (active). For the same compound, the IC50 [7] was 26.3 µM (active).

For `CN(C)c1ccc(C(=O)NCCCCCCC(=O)NO)cc1`, the AC50 [1] was 1.48 µM (active), the AC50 [2] was 0.743 µM (active) and the AC50 [3] was 1.05 µM (active). For the same compound, the AC50 [4] was 0.934 µM (active), the AC50 [5] was 0.934 µM (active) and the AC50 [6] was 1.18 µM (active). The fold change [8, 17] was 0.925 (inactive) and 1.16 (inactive), the fold change [8, 18] was 1.2 and 1.01 and the cell count [8, 19] was 3030 and 2210. For the same compound, the cell count [8, 20] was 3270 and 1910, the z-score [9, 21] was 1.18 (inactive) and the z-score [9, 22] was 0.973. For the same compound, the inhibition ([12]; at 0.5 µM, stronger effect = higher value) was -18.1% (inactive), the inhibition ([12]; measured here: combination with BGB IC20, at 0.005 µM) was -25.6% and the inhibition ([12]; measured here: combination with BGB IC40, at 0.005 µM) was -22.1%. For the same compound, the inhibition ([12]; measured here: combination with BGB IC40, at 0.05 µM) was -25.8%, the inhibition ([12]; measured here: combination with cisplatin, at 0.5 µM, stronger effect = higher value) was -23.5% and the inhibition ([12]; measured here: combination with cisplatin, at 5 µM, stronger effect = higher value) was 107%. For the same compound, the inhibition ([13]; BGB combo, at 5 µM) was 97.7%, the inhibition ([13]; at 0.5 µM) was 36.1% (inactive) and the inhibition ([13]; cisplatin combo, at 5 µM) was 99.4%. The inhibition ([13]; measured here: with BGB IC20 combination, at 0.5 µM) was 24.9%, the inhibition ([13]; measured here: with cisplatin IC20 combination, at 0.5 µM) was 50.9% and the inhibition ([13]; single agent, at 5 µM) was 99.1%. It also gave an inhibition ([14]; BGB IC20 combo, at 0.005 µM) of 6.17%, an inhibition ([14]; BGB IC40 combo, at 0.005 µM) of 7.19% and an inhibition ([14]; BGB IC40 combo, at 0.05 µM) of 87.6%. The inhibition ([14]; at 0.5 µM) was -20.5% (inactive), the inhibition ([14]; cisplatin combo, at 0.05 µM) was 87.3% and the inhibition ([14]; cisplatin combo, at 0.5 µM) was -6.9%. The inhibition ([14]; cisplatin combo, at 5 µM) was -44.2%, the inhibition ([14]; measured here: 5 uM single agent, at 5 µM) was -34.3% and the inhibition ([15]; at 0.5 µM) was 28.6% (inactive). It also gave an inhibition ([15]; measured here: with BGB IC20, at 0.5 µM) of 18.8%, an inhibition ([15]; measured here: with BGB IC20, at 5 µM) of 95.5% and an inhibition ([15]; measured here: with cisplatin IC20, at 0.5 µM) of 33.4%. The inhibition ([15]; measured here: with cisplatin IC20, at 5 µM) was 99.7%, the inhibition ([15]; single agent, at 5 µM) was 97.7% and the inhibition ([16]; at 0.5 µM) was 5.27% (inactive). The inhibition ([16]; measured here: BGB combination, at 0.5 µM) was -2.54%, the inhibition ([16]; measured here: BGB combination, at 5 µM) was 46.7% and the inhibition ([16]; measured here: cisplatin combination, at 0.5 µM) was -2.21%. The inhibition ([16]; measured here: cisplatin combination, at 5 µM) was 47.8%.
